# Columns and labels:
# [1] = target: Ephrin type-A receptor 4 (Homo sapiens) (UniProt P54764); conditions: at 1 µM
# [2] = target: Ephrin type-A receptor 5 (Homo sapiens) (UniProt P54756); conditions: at 1 µM
# [3] = target: Ephrin type-A receptor 5 (Homo sapiens) (UniProt P54756); conditions: at 10 µM
# [4] = target: Ephrin type-A receptor 7 (Homo sapiens) (UniProt Q15375); conditions: at 1 µM
# [5] = target: Ephrin type-A receptor 7 (Homo sapiens) (UniProt Q15375); conditions: at 10 µM
# [6] = target: T1, Ephrin type-A receptor 8 (Homo sapiens) (UniProt P29322); conditions: at 1 µM
# T1 sequence (whole entry): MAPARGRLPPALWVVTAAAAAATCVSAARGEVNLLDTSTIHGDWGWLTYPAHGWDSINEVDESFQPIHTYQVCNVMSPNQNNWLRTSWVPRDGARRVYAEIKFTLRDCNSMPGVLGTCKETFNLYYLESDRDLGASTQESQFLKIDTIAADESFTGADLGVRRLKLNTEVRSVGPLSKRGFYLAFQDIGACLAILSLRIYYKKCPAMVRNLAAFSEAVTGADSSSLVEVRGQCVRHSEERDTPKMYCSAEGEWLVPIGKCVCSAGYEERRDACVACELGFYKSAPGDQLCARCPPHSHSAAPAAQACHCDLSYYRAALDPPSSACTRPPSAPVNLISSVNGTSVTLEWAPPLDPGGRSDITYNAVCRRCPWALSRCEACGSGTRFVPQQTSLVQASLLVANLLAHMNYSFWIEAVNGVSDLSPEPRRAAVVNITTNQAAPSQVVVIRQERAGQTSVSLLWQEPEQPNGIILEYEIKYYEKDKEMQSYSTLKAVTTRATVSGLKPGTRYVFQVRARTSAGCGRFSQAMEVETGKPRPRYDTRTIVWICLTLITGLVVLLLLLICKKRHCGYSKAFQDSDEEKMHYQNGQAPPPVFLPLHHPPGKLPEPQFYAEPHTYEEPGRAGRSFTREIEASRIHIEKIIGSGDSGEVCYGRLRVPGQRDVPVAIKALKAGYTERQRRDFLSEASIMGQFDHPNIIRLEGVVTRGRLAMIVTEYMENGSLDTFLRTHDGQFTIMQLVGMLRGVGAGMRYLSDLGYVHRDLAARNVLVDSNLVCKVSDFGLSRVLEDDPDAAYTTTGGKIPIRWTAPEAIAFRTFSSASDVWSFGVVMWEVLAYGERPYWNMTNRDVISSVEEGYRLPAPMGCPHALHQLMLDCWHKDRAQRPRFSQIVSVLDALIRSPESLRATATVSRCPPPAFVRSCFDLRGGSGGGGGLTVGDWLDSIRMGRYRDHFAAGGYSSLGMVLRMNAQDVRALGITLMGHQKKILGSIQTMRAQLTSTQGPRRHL
# [7] = target: T2, Ephrin type-B receptor 1 (Homo sapiens) (UniProt P54762); conditions: at 1 µM
# T2 sequence (whole entry): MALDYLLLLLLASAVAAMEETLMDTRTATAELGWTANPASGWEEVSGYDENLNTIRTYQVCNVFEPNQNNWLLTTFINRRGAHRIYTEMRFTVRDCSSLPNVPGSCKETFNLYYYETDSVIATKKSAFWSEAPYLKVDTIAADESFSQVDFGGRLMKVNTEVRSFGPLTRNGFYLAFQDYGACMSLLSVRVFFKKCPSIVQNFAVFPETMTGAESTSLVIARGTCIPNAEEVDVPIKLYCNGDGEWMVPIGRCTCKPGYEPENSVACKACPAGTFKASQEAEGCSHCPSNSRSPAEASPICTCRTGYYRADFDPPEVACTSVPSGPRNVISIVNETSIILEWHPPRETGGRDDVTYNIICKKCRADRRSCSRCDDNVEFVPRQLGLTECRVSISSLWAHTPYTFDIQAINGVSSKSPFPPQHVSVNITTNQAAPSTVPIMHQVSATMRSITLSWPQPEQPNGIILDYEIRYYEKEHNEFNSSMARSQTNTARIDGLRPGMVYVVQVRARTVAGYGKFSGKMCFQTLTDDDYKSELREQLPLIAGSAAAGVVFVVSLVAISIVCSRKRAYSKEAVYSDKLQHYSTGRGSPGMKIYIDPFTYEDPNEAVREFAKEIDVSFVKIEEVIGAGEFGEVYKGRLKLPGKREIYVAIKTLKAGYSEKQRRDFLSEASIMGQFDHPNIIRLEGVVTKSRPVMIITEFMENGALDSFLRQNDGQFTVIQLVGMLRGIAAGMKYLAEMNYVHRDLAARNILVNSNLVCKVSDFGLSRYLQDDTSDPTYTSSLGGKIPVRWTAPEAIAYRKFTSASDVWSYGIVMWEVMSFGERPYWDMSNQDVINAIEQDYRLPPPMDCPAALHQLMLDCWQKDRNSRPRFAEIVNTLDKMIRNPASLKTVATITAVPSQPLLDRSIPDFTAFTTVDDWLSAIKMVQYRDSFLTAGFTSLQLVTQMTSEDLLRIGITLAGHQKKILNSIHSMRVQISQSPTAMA
# [8] = target: T2, Ephrin type-B receptor 1 (Homo sapiens); conditions: at 10 µM
# [9] = target: T3, Ephrin type-B receptor 3 (Homo sapiens) (UniProt P54753); conditions: at 1 µM
# T3 sequence (whole entry): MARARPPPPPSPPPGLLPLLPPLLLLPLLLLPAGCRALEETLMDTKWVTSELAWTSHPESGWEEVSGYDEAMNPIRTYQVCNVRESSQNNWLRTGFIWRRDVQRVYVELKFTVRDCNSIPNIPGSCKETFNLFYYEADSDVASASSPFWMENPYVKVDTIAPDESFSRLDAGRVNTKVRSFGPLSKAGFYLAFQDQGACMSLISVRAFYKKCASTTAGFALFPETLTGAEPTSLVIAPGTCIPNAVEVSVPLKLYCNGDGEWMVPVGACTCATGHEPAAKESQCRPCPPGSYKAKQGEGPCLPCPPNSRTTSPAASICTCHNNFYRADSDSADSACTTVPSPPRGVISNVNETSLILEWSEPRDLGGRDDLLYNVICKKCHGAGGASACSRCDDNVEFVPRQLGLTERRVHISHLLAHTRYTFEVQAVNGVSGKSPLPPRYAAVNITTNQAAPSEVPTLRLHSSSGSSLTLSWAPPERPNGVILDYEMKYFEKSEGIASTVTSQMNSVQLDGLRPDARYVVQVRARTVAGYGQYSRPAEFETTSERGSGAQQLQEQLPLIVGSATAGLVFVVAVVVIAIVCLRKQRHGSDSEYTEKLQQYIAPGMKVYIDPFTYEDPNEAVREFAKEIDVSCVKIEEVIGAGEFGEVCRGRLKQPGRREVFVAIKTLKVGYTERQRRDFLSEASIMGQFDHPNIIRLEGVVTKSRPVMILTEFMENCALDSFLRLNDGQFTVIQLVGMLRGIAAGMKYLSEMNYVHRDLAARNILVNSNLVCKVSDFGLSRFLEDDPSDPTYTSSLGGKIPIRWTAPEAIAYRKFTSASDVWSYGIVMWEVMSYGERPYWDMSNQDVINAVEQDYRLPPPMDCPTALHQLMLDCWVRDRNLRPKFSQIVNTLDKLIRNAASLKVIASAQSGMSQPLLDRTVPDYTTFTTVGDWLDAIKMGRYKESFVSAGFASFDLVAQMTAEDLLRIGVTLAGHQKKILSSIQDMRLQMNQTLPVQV
# [10] = target: T3, Ephrin type-B receptor 3 (Homo sapiens); conditions: at 10 µM
# [11] = target: T4, Ephrin type-A receptor 3 (Homo sapiens) (UniProt P29320); conditions: at 10 µM
# T4 sequence (whole entry): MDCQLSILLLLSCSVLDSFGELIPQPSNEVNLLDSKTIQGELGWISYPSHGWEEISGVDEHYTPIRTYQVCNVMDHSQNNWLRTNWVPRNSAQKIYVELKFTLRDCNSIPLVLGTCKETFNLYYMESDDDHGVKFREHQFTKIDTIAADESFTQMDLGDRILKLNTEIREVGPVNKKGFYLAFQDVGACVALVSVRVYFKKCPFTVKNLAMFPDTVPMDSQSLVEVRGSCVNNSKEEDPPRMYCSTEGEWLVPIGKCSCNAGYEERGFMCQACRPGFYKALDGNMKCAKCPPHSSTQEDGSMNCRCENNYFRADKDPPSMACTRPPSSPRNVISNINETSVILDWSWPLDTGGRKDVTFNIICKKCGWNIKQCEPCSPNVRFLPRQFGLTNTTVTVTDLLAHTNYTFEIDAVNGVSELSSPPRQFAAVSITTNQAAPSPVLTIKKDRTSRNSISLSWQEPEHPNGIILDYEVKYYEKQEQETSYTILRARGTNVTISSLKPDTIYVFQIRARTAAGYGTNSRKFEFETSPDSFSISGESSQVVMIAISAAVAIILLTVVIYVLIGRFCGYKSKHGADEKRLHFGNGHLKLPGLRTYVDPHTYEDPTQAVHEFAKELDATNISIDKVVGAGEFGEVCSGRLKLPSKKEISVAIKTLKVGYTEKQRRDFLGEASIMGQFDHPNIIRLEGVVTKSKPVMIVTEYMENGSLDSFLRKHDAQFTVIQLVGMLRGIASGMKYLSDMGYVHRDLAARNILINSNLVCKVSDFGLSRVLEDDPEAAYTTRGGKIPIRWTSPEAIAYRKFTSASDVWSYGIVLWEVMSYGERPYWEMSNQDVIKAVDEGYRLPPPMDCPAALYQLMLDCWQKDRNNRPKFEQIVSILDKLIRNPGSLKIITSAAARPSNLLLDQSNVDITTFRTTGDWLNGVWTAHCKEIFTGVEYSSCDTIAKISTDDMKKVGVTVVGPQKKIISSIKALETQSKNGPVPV
# [12] = target: Receptor tyrosine-protein kinase erbB-4 (Homo sapiens) (UniProt Q15303); conditions: at 1 µM
# Sequence of Receptor tyrosine-protein kinase erbB-4 (Homo sapiens) (Q15303 whole entry): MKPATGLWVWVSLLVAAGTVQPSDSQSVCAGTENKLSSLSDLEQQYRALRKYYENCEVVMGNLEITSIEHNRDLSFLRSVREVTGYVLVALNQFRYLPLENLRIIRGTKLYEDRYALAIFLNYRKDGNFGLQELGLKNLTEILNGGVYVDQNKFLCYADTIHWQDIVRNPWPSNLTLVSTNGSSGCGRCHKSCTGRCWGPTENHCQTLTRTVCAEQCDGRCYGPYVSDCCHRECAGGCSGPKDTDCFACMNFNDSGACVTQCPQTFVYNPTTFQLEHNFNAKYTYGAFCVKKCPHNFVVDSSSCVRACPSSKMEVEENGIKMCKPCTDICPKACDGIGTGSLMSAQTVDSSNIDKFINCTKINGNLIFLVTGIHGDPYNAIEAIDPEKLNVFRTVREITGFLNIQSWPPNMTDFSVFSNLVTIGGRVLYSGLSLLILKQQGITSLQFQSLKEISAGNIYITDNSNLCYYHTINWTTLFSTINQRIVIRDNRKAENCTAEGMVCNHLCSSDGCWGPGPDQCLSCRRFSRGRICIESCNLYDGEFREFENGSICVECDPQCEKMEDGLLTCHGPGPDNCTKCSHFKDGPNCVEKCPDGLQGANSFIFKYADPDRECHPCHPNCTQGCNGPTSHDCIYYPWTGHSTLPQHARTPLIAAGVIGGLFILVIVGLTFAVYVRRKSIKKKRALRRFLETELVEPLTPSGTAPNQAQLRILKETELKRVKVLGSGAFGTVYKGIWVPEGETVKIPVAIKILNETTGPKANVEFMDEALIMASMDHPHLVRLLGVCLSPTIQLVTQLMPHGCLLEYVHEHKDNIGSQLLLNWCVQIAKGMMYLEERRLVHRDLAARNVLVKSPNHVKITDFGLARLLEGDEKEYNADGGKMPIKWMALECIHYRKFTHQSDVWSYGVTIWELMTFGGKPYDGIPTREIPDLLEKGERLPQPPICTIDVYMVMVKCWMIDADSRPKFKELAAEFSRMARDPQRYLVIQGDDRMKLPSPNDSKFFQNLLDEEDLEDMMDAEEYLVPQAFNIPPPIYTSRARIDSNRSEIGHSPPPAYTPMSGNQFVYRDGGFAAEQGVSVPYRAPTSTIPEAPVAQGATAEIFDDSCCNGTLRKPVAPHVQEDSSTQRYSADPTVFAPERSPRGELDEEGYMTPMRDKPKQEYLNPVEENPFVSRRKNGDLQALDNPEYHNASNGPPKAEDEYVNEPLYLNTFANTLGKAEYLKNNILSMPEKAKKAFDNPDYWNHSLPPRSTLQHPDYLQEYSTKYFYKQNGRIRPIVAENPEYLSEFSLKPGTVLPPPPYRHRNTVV
# [13] = target: Receptor tyrosine-protein kinase erbB-4 (Homo sapiens) (UniProt Q15303); conditions: at 10 µM
# [14] = target: T5, Ephrin type-B receptor 4 (Homo sapiens) (UniProt P54760); conditions: at 1 µM
# T5 sequence (whole entry): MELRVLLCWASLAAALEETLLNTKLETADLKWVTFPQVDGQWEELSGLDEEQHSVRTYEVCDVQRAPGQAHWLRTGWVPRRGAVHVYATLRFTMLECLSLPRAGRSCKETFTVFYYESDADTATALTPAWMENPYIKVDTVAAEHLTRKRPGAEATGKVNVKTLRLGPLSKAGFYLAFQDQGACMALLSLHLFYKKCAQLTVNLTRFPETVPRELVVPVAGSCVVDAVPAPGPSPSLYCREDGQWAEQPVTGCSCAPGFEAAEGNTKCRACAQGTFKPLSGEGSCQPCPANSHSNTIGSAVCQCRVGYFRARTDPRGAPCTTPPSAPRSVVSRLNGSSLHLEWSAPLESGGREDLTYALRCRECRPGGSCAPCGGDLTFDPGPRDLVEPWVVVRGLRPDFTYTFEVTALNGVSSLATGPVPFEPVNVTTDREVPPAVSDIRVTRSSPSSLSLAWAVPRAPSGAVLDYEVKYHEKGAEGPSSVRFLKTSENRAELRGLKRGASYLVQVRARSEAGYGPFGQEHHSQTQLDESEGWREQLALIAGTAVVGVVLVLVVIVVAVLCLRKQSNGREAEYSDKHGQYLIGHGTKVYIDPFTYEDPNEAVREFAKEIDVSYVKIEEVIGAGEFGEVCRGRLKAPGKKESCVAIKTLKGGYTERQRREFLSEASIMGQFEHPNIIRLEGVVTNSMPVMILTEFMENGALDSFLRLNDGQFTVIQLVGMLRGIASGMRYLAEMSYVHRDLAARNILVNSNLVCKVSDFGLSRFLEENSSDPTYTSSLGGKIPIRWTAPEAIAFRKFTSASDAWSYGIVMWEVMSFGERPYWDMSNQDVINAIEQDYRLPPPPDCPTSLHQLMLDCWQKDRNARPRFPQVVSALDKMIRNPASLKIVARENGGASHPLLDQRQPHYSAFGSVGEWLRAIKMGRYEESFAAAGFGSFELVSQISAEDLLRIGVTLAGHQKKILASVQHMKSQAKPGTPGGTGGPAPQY
# [15] = target: T5, Ephrin type-B receptor 4 (Homo sapiens); conditions: at 10 µM
# [16] = target: Focal adhesion kinase 1 (Homo sapiens) (UniProt Q05397); conditions: at 1 µM
# Sequence of Ephrin type-A receptor 5 (Homo sapiens) (P54756 whole entry): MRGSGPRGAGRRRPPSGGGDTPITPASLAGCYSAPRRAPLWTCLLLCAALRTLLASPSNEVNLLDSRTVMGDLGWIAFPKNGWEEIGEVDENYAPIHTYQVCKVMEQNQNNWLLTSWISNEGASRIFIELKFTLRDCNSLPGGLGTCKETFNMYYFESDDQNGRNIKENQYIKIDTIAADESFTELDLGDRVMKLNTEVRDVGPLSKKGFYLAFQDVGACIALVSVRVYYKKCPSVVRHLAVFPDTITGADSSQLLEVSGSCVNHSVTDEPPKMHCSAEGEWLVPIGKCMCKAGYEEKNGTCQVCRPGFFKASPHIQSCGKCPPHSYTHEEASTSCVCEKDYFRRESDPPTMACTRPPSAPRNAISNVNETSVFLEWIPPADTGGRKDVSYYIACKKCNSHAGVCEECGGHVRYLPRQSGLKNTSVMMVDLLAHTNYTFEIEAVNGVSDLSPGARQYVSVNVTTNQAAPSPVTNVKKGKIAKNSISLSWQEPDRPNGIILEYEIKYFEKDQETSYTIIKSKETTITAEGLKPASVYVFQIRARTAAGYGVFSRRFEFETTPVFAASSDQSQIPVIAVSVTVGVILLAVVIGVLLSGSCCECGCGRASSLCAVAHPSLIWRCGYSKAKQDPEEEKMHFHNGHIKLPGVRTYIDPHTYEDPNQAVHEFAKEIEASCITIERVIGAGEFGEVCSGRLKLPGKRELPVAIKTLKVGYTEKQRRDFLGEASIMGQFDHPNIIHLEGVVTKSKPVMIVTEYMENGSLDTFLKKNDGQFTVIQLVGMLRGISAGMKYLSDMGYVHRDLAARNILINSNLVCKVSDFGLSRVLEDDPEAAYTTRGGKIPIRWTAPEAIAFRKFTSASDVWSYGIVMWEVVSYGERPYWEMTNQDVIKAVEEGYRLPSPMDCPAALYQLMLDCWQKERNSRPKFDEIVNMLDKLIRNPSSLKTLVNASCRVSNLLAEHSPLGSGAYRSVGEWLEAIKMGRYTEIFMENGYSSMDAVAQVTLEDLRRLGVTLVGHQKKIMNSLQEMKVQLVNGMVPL
# Sequence of Ephrin type-A receptor 7 (Homo sapiens) (Q15375 28-998 limits assumed): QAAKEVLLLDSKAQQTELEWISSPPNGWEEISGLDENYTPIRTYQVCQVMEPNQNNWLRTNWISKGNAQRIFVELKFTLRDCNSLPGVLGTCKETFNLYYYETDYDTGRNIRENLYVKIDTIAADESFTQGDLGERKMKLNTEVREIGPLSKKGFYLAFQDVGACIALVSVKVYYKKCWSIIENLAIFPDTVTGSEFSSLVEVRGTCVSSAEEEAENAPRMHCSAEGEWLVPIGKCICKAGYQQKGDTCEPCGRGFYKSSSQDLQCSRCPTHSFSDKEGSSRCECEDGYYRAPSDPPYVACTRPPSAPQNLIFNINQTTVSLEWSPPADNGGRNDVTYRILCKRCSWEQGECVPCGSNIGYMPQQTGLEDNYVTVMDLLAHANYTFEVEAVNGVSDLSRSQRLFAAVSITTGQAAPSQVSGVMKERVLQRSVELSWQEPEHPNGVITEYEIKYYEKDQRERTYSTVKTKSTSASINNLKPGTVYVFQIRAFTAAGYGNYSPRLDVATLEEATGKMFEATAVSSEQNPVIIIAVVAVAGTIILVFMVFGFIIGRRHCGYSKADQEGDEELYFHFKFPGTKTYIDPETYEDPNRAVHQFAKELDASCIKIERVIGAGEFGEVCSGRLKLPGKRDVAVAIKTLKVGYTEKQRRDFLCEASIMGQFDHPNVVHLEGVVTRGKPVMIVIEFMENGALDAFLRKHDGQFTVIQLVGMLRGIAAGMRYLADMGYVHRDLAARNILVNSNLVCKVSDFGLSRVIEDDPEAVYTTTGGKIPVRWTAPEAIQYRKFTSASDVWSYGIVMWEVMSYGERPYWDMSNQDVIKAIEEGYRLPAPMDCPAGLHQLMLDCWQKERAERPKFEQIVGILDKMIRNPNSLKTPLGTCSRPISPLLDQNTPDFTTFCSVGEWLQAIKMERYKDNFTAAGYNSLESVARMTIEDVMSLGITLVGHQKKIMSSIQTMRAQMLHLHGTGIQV
# Sequence of Ephrin type-A receptor 4 (Homo sapiens) (P54764 whole entry): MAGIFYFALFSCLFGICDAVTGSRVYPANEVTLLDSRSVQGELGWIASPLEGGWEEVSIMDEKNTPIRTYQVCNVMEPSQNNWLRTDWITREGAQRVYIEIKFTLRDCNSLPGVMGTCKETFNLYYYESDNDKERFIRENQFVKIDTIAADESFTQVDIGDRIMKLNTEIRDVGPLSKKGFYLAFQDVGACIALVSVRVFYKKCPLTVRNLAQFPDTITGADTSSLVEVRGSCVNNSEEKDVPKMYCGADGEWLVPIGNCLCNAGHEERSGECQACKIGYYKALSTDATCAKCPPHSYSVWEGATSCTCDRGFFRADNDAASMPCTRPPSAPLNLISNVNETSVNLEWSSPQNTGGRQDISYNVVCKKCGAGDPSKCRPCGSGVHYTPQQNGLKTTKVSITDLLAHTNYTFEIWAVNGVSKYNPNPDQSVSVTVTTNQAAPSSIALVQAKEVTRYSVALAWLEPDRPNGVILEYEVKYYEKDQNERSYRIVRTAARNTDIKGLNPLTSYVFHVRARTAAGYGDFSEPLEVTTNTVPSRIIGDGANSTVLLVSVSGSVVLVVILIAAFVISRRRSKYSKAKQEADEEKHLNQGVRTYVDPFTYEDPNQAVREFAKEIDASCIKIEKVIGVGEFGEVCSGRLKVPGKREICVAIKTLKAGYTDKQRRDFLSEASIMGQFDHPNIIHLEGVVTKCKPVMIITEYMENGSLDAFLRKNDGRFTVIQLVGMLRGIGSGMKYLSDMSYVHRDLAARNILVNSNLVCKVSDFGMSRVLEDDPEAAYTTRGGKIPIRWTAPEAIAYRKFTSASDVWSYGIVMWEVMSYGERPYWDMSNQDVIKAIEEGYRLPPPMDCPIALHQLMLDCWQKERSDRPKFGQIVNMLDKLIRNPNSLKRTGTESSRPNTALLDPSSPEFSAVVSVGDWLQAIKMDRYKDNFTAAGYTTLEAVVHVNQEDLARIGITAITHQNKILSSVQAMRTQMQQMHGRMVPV
compound,measurement,setting,value
O=C(NC(NC(=S)Nc1ccc(F)c([N+](=O)[O-])c1)C(Cl)(Cl)Cl)C(c1ccccc1)c1ccccc1 (stereo unspecified),residual activity,[1],96%
same,residual activity,[2],104%
same,residual activity,[3],91%
same,residual activity,[4],102%
same,residual activity,[5],99%
same,residual activity,[6],103%
same,residual activity,[7],97%
same,residual activity,[8],84%
same,residual activity,[9],104% (inactive)
same,residual activity,[10],84%
O=c1cc(N2CCOCC2)oc2c(-c3ccccc3)cccc12,residual activity,[11],77%
same,residual activity,[5],79%
same,residual activity,[12],79%
same,residual activity,[13],65%
N#C/C(=C\c1ccc(O)c(O)c1)C(=O)NCc1ccccc1,residual activity,[2],101%
same,residual activity,[4],104%
same,residual activity,[5],85%
same,residual activity,[10],133%
same,residual activity,[14],129%
same,residual activity,[15],102%
same,residual activity,[16],127%

# From ChEMBL document CHEMBL2218924, “A broad activity screen in support of a chemogenomic map for kinase signalling research and drug discovery” (Biochem J, 2013)
